HP1b chromo inh: blocks HP1-beta chromodomain binding to methylated histone tails; P83916; AlphaScreen HP1-beta / biotin-H3K9me3 peptide binding; Potency, µM (series often up to 114 µM), actives largely listed as inhibitors; 390,000 compounds, 0.56% hits; AID 540317; also: nearly all actives have a fitted effect of over 70% in size
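Compound inhibition of the preformed complex between 50 nM HP1-beta and 50 nM biotinylated H3K9me3 peptide was read by AlphaScreen. Buffer was PBS pH 7.4 with 0.01% Tween-20. Incubations ran 30 min at room temperature, with 10 ug/mL donor/acceptor beads.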
TDP1 inh: TDP1 (human) enzyme inhibition; recombinant TDP1, AlphaScreen DNA substrate cleavage; 350,000 compounds, 0.28% hits; Q9NUW8; Potency, µM (series often up to 130 µM), hits mostly inhibitors; AID 485290; also: nearly all actives have a fitted effect of over 40% in size
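Compounds were preincubated with Tdp1 (1 nM final) for 15 min at room temperature before substrate (15 nM final) started a 5 min reaction; beads (10 ug/ml final) were then added for 10 min before AlphaScreen detection.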
JMJD2A Tudor: inhibitors of human JMJD2A Tudor domain | Potency, µM (doses to about 114 µM), actives largely listed as inhibitors | O75164 | AlphaScreen JMJD2A-Tudor / H3K4me3 peptide binding | 390,000 compounds, 4.4% hits; also: nearly all actives have a fitted effect of over 50% in size
Six1-Eya2 blk: blocks human Six1 binding to Eya2; AlphaScreen GST-Six1/His-Eya2 binding, biochemical; active compounds read low; activity change, % (test concentration not listed); 360,000 compounds, 0.56% hits; in the data active = activity change below about -65%; inconclusive = mostly about -30% to -63%
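AlphaScreen luminescence read after one hour at 37 °C in darkness. Pin-transferred compounds met GST-Six1 and His-Eya2 protein (5X stock 250 nM/500 nM) plus glutathione donor and Ni-chelate acceptor beads (5X, 50 ug/mL).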
BAZ2B block: BAZ2B (human) inhibition | 360,000 compounds, 4.4% hits | AlphaScreen BAZ2B-H3K14Ac peptide displacement | Q9UIF8 | Potency, µM (top dose mostly 114 µM), actives largely listed as inhibitors; also: nearly all actives have a fitted effect of over 60% in size
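AlphaScreen luminescence quantifies BAZ2B engagement of H3K14Ac peptide; the protein and biotinylated peptide are both at 50 nM final, buffer PBS pH 7.4 with 0.01% Tween-20, all steps at room temperature.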
CtBP-E1A inh: CtBP/E1A binding inhibition; 340,000 compounds, 0.49% hits; AlphaScreen GST-E1A/His-CtBP binding, 1536-well; active compounds read low; activity change, % (concentration not given with the values); in the data active = activity change below about -65%; inconclusive = mostly about -30% to -63%
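In 5 uL wells, 23 nL compound meets equimolar GST-E1A and His-CtBP (5X stock 125 nM each) for 2 h, 37 °C. Beads (5X, 50 ug/mL) then 1 h, 37 °C, dark.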
Numbers stand for hits; - = inactive; ? = inconclusive; . = not tested or not shown. Sampled rows, rich in hits. Any-hit rate of the full collection: about 5.3%. Unless noted, calls follow the shape of the dose curve; as a rule, active = well fitted inhibition curve with a large enough effect; inconclusive = small, poorly fitted or top-dose-only effect; inactive = no such curve, though single readings can be large or run the other way.

SMILES	HP1b chromo inh	TDP1 inh	JMJD2A Tudor	Six1-Eya2 blk	BAZ2B block	CtBP-E1A inh
Nc1nc(=O)n(C2OC(CO)C(O)C2O)cc1Cl (stereo not drawn)	.	-	.	.	.	.
COCCCn1c(=O)c2ccccc2n(Cc2ccccc2)c1=O	-	.	-	-	?	-
CN1/C(=C\C=C2/SC(=S)N(CC(=O)O)C2=O)C(C)(C)c2ccccc21	35µM	-	?	?	28µM	-
CCOc1ccc(C(=O)NCCS(=O)(=O)N2CCN(c3cccc(Cl)c3)CC2)cc1	-	-	-	.	-	.
COC(=O)CS(=O)(=O)c1nnc([C@H](Cc2ccccc2)NC(=O)OC(C)(C)C)o1	-	-	79µM	-	-	-
COc1cc(CN(CCc2c(C)[nH]c3ccc(C)cc23)C(=S)NC(C)(C)C)cc(OC)c1OC	?	-	50µM	-	?	-
C=CCn1c(CNc2ccccc2)nnc1SCC(=O)N/N=C/c1ccccc1O	-	-	?	-72	-	?
CCC(=O)NC(c1ccccc1)c1c(O)ccc2ccccc12 (stereo not drawn)	-	.	-	-	-	-
O=C(NNc1ncnc2c1cnn2-c1ccccc1)c1cccc(Cl)c1	-	-	-	.	-	.

Compound activity deposited in PubChem BioAssay by National Center for Advancing Translational Sciences (NCATS).
